Data reported in the supplement of paper PMC10849652.
Targets with a hit are over-represented here; the source holds about 8,800 in all. About 0.5% of all pairs of compound and target were hits. A number with no mark means an inactive call.

What was measured:
Assay in all cases: log2 fold change, soluble protein after heating vs DMSO (PISA); higher = thermal stabilisation; K562 lysate, 10 uM; active = over 0.2 and 3.5 SD of the protein, either way, in both replicates (recomputed)
alvocidib = compound: CN1CC[C@H](c2c(O)cc(O)c3c(=O)cc(-c4ccccc4Cl)oc23)[C@H](O)C1 [alvocidib]
How it was run: (§1)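 Following dounce homogenisation of K562 pellets in PBS pH 7.4 with 1 mM MgCl2, crude extract at 1 mg/mL protein was incubated for 30 min with 10 μM compound. Aliquots were then heated for 3 min over 48°C-58°C and pooled, NP-40 was added to 0.5% at 4°C, and soluble protein was recovered as the supernatant at 21,000xg for 90 min. Channel-sum-equalised TMTpro 16plex LC-MS/MS quantified this protein. Each value, from duplicates, is a log-two fold change in thermal stability relative to solvent controls.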

Tubastatin A = compound: CN1CCc2c(c3ccccc3n2Cc2ccc(C(=O)NO)cc2)C1 [Tubastatin A]
How it was run: as §1

[1] = compound: CNC(=O)C1=CC=CC=C1NC2=NC(=NC=C2Cl)NC3=C(C=C(C=C3)N4CCOCC4)OC
How it was run: as §1

defactinib = compound: CNC(=O)c1ccc(Nc2ncc(C(F)(F)F)c(NCc3nccnc3N(C)S(C)(=O)=O)n2)cc1 [defactinib]
How it was run: as §1

[2] = compound: CNc1nc(-c2ccc3c(N)n[nH]c3c2)cc(N2C[C@@H](C(=O)NC3CCCCC3)CC[C@H]2C)n1
How it was run: as §1

encorafenib = compound: COC(=O)N[C@@H](C)CNc1nccc(-c2cn(C(C)C)nc2-c2cc(Cl)cc(NS(C)(=O)=O)c2F)n1 [encorafenib]
How it was run: as §1

[3] = compound: COC(=O)[C@H](CCSC)NC(=O)C1=C(C=C(C=C1)NC[C@H](CS)N)C2=CC=CC=C2
How it was run: as §1

alisertib = compound: COc1cc(Nc2ncc3c(n2)-c2ccc(Cl)cc2C(c2c(F)cccc2OC)=NC3)ccc1C(=O)O [alisertib]
How it was run: as §1

[4] = compound: COc1cc2nc(-c3cc(F)ccc3O)nc(N[C@@H]3CNC[C@H]3C(C)(C)O)c2cc1OC
How it was run: as §1

gefitinib = compound: COc1cc2ncnc(Nc3ccc(F)c(Cl)c3)c2cc1OCCCN1CCOCC1 [gefitinib]
How it was run: as §1

lapatinib = compound: CS(=O)(=O)CCNCc1ccc(-c2ccc3ncnc(Nc4ccc(OCc5cccc(F)c5)c(Cl)c4)c3c2)o1 [lapatinib]
How it was run: as §1

pictilisib = compound: CS(=O)(=O)N1CCN(Cc2cc3nc(-c4cccc5[nH]ncc45)nc(N4CCOCC4)c3s2)CC1 [pictilisib]
How it was run: as §1

crizotinib = compound: C[C@@H](Oc1cc(-c2cnn(C3CCNCC3)c2)cnc1N)c1c(Cl)ccc(F)c1Cl [crizotinib]
How it was run: as §1

[5] = compound: C[C@H](C1=CC=C(C=C1)C(=O)NC2=C3C=CNC3=NC=C2)N
How it was run: as §1

duvelisib = compound: C[C@H](Nc1ncnc2nc[nH]c12)c1cc2cccc(Cl)c2c(=O)n1-c1ccccc1 [duvelisib]
How it was run: as §1

gandotinib = compound: Cc1cc(Nc2cc(CN3CCOCC3)c3nc(C)c(Cc4ccc(Cl)cc4F)n3n2)n[nH]1 [gandotinib]
How it was run: as §1

tozasertib = compound: Cc1cc(Nc2cc(N3CCN(C)CC3)nc(Sc3ccc(NC(=O)C4CC4)cc3)n2)n[nH]1 [tozasertib]
How it was run: as §1

doramapimod = compound: Cc1ccc(-n2nc(C(C)(C)C)cc2NC(=O)Nc2ccc(OCCN3CCOCC3)c3ccccc23)cc1 [doramapimod]
How it was run: as §1

bafetinib = compound: Cc1ccc(NC(=O)c2ccc(CN3CC[C@H](N(C)C)C3)c(C(F)(F)F)c2)cc1Nc1nccc(-c2cncnc2)n1 [bafetinib]
How it was run: as §1

[6] = compound: Cc1cccc(CC(=O)N2CCc3c2ccc(-c2cn(C)c4ncnc(N)c24)c3F)n1
How it was run: as §1

UniProt Q6P2E9, sequence (Q6P2E9 whole entry, looked up): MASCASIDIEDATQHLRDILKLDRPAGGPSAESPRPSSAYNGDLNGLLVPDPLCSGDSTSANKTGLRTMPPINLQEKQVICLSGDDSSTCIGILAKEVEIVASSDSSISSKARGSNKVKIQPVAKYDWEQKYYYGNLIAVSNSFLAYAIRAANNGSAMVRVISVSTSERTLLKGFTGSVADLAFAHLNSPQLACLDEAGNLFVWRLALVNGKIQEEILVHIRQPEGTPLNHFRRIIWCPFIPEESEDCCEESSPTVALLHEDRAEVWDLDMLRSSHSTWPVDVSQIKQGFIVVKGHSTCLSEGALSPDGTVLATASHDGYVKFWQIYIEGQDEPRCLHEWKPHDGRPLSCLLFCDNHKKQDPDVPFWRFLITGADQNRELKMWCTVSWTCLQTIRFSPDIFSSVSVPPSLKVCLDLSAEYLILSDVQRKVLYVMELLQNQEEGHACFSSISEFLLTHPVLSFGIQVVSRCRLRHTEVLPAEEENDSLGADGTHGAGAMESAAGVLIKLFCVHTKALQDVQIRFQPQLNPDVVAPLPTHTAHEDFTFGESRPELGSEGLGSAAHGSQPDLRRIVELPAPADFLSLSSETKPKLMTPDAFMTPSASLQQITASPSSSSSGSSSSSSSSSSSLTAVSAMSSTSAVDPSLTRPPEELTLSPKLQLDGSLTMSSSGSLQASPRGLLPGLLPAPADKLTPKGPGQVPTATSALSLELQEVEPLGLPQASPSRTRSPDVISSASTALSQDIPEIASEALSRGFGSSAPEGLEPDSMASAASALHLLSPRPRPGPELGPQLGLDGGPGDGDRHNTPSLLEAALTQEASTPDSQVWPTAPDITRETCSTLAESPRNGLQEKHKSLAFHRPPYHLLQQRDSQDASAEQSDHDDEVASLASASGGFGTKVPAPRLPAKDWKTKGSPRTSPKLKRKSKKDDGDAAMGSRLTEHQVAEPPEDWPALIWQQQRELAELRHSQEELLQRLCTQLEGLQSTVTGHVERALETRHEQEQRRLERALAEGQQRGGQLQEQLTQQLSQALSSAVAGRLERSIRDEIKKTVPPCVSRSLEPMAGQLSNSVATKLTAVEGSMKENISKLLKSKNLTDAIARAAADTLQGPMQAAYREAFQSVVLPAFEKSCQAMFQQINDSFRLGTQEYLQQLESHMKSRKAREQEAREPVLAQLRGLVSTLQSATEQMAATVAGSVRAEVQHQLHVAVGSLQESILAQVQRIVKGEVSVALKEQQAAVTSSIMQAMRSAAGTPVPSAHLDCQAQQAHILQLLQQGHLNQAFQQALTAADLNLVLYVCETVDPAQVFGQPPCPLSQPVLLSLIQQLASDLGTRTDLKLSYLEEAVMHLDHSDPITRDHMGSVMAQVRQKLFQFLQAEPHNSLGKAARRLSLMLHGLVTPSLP
UniProt Q9BPY3, sequence (Q9BPY3 whole entry, looked up): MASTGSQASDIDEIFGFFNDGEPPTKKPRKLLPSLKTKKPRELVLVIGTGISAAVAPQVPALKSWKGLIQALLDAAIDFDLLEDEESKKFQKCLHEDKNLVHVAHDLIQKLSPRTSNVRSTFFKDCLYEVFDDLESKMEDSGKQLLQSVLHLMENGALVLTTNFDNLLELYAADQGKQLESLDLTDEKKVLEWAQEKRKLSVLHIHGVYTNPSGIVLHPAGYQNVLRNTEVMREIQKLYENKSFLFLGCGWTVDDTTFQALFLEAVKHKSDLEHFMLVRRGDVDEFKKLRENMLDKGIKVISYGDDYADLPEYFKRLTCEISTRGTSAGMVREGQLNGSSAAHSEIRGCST
UniProt Q86YP4, sequence (Q86YP4 whole entry, looked up): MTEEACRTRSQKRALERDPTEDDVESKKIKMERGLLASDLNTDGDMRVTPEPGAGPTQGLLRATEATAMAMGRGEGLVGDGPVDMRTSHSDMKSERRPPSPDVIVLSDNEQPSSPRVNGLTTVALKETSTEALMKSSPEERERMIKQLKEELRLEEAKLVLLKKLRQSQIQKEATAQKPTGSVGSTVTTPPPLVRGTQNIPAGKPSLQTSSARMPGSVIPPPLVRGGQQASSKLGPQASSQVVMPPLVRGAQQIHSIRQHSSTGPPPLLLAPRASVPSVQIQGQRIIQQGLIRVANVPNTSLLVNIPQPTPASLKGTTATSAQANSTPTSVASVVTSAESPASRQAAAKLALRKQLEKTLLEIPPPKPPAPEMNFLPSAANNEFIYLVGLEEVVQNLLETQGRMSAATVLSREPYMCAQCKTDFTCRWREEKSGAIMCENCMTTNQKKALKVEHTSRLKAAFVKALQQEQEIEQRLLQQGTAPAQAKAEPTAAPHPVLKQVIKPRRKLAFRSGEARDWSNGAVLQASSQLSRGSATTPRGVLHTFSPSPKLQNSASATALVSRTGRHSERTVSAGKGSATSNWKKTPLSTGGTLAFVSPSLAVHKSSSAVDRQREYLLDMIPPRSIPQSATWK
UniProt Q9UPW0, sequence (Q9UPW0 whole entry, looked up): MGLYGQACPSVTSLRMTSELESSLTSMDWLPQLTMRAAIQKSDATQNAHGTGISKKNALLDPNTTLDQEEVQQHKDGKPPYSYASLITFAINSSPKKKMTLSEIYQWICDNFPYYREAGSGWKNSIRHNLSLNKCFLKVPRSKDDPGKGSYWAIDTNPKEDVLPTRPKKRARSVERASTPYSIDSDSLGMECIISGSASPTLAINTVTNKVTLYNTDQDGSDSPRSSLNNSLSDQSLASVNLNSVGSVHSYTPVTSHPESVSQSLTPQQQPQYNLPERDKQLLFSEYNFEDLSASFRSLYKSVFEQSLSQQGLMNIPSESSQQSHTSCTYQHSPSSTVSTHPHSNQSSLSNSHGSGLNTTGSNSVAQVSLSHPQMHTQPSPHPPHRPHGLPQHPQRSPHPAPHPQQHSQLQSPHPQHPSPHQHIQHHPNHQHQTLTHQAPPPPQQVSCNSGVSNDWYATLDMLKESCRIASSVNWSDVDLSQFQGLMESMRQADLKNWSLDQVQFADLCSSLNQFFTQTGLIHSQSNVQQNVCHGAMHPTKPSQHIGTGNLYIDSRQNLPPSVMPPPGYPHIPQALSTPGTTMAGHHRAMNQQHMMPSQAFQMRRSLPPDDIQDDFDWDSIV
UniProt Q9UBQ6, sequence (Q9UBQ6 whole entry, looked up): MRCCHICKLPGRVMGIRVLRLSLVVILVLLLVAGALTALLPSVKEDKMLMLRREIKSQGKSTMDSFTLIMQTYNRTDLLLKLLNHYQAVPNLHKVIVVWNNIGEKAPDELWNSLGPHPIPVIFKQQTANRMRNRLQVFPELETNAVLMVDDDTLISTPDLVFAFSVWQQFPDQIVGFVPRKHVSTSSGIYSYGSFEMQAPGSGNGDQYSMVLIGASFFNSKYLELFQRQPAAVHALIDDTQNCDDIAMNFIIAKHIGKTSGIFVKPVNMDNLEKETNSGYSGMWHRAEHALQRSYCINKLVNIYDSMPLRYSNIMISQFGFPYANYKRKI
UniProt Q9BXW9, sequence (Q9BXW9 whole entry, looked up): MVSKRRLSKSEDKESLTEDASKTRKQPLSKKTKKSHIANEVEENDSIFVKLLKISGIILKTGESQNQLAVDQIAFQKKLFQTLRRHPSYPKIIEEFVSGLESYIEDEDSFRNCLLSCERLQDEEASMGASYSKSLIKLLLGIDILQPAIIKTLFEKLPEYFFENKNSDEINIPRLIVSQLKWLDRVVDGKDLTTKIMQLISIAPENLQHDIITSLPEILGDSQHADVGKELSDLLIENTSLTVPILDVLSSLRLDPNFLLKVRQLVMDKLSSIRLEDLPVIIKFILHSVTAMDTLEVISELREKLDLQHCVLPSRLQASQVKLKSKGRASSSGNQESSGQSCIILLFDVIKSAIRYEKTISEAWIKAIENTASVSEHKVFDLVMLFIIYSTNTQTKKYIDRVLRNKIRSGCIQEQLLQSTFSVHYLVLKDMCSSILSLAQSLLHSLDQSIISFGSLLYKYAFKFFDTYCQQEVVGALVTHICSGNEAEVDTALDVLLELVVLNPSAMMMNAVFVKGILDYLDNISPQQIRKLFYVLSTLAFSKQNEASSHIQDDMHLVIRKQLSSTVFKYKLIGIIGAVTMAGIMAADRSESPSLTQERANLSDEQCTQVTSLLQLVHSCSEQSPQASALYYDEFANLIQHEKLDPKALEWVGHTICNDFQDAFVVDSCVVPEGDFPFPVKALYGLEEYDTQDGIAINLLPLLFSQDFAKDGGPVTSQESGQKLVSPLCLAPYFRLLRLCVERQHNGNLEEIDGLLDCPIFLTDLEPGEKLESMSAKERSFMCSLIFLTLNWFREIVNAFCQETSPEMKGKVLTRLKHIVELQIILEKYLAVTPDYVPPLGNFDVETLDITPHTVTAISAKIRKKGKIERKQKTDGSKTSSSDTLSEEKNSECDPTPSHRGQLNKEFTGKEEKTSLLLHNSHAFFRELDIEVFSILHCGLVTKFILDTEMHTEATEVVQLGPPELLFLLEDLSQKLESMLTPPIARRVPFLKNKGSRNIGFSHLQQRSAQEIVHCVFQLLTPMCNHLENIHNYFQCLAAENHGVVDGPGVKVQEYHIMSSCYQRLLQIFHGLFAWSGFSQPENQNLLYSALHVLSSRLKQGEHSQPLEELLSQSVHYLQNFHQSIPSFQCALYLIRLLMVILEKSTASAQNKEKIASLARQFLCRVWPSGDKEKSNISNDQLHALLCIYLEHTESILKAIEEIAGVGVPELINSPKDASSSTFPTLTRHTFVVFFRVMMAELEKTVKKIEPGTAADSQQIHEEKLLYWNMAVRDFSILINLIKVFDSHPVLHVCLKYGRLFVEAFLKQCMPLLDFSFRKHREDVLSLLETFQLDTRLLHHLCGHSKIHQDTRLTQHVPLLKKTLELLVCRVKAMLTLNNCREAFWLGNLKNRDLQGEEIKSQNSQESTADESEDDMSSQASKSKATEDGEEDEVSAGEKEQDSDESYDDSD
UniProt O43768, sequence (O43768 whole entry, looked up): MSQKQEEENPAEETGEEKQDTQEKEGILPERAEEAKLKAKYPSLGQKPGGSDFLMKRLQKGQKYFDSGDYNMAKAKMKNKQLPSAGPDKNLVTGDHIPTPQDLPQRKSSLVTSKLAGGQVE

| Target | log2 fold change (alvocidib) | log2 fold change (Tubastatin A) | log2 fold change [1] | log2 fold change (defactinib) | log2 fold change [2] | log2 fold change (encorafenib) | log2 fold change [3] | log2 fold change (alisertib) | log2 fold change [4] | log2 fold change (gefitinib) | log2 fold change (lapatinib) | log2 fold change (pictilisib) | log2 fold change (crizotinib) | log2 fold change [5] | log2 fold change (duvelisib) | log2 fold change (gandotinib) | log2 fold change (tozasertib) | log2 fold change (doramapimod) | log2 fold change (bafetinib) | log2 fold change [6] |
| --- | --- | --- | --- | --- | --- | --- | --- | --- | --- | --- | --- | --- | --- | --- | --- | --- | --- | --- | --- | --- |
| FDFT1 (UniProt P37268) | 0.002 | -0.037 | -0.033 | -0.048 | -0.018 | 0.047 | -0.155 | 0.068 | 0.018 | 0.016 | -0.037 | -0.018 | 0.062 | -0.045 | 0.19 | 0.207 | -0.004 | 0 | 0.018 | 0.01 |
| FXR1 (UniProt P51114) | -0.028 | -0.176 | 0.02 | -0.043 | -0.039 | 0.057 | 0.035 | -0.012 | 0.012 | -0.022 | -0.026 | -0.052 | -0.006 | -0.106 | 0.023 | -0.02 | 0.008 | 0.065 | -0.03 | 0.05 |
| DYRK1A (UniProt Q13627) | 0.106 | -0.088 | 0.113 | 0.016 | -0.034 | 0.024 | 0.002 | -0.008 | 0.017 | 0.007 | -0.024 | -0.003 | 0.018 | 0.055 | -0.021 | -0.012 | 0.03 | -0.06 | -0.028 | -0.021 |
| ERBIN isoform 8 (UniProt Q96RT1) | -0.01 | 0.031 | 0.025 | -0.031 | -0.028 | 0.013 | -0.029 | -0.028 | -0.001 | 0.03 | -0.011 | 0.012 | -0.026 | -0.056 | 0.005 | 0.012 | -0.013 | 0.02 | -0.002 | 0.029 |
| GBF1 (UniProt Q92538) | 0 | -0.041 | 0.032 | 0.007 | 0.004 | 0.036 | -0.031 | 0.002 | -0.008 | -0.03 | -0.015 | -0.023 | -0.064 | -0.026 | -0.002 | -0.108 | 0.014 | -0.006 | -0.043 | 0.049 |
| GGT7 (UniProt Q9UJ14) | -0.013 | 0.076 | 0.008 | 0.066 | 0.079 | 0.078 | -0.065 | -0.015 | 0.044 | 0.055 | -0.024 | -0.007 | 0.01 | 0.068 | 0.011 | 0.033 | -0.03 | -0.054 | -0.09 | 0.042 |
| FOXJ3 (UniProt Q9UPW0) | -0.009 | -0.03 | -0.031 | 0.014 | 0.033 | 0.055 | -0.137 | -0.028 | 0 | 0.054 | 0.039 | -0.049 | -0.053 | 0.101 | 0.035 | -0.042 | 0.021 | 0 | -0.139 | -0.003 |
| EDC4 (UniProt Q6P2E9) | -0.012 | -0.14 | 0.015 | -0.008 | -0.034 | 0.009 | -0.116 | 0.021 | 0.021 | -0.017 | -0.025 | -0.029 | -0.01 | -0.044 | 0.016 | -0.027 | -0.016 | -0.014 | -0.043 | 0.049 |
| DUS2 (UniProt Q9NX74) | 0.056 | -0.084 | 0.013 | 0.016 | -0.045 | -0.027 | 0.352 (active) | -0.007 | 0.013 | 0.026 | -0.033 | 0.04 | 0.041 | -0.032 | 0.018 | -0.051 | 0.011 | -0.01 | -0.017 | -0.009 |
| EP400 isoform 5 (UniProt Q96L91) | 0.015 | -0.022 | 0.037 | 0.01 | 0.035 | -0.028 | 0.068 | 0.004 | 0.023 | -0.055 | 0.052 | -0.068 | -0.04 | -0.018 | -0.036 | -0.012 | -0.041 | 0.02 | -0.053 | -0.011 |
| ENSA isoform 3 (UniProt O43768) | 0.015 | -0.038 | -0.012 | 0.03 | -0.027 | -0.024 | -0.053 | -0.014 | 0.001 | 0.001 | 0.021 | 0.02 | 0.058 | 0.103 | 0.049 | -0.042 | -0.027 | -0.068 | 0.058 | -0.103 |
| FANCD2 isoform 1 (UniProt Q9BXW9) | 0 | -0.082 | -0.001 | -0.044 | 0.147 | -0.059 | 0.096 | 0.001 | 0.023 | 0.009 | -0.092 | -0.037 | -0.221 | -0.086 | -0.032 | 0.132 | -0.069 | -0.023 | -0.079 | 0.279 (active) |
| EXTL2 (UniProt Q9UBQ6) | -0.016 | 0 | 0.009 | 0.037 | 0.104 | 0.168 | -0.048 | -0.021 | -0.005 | -0.111 | -0.071 | -0.282 | 0.032 | -0.138 | -0.001 | 0.106 | 0.028 | 0.058 | -0.02 | -0.006 |
| GATAD2A isoform 3 (UniProt Q86YP4) | -0.028 | -0.045 | 0.015 | 0 | 0.025 | 0.005 | 0.072 | 0.006 | 0.01 | -0.023 | -0.012 | -0.031 | -0.011 | -0.031 | -0.037 | 0.016 | -0.009 | 0.026 | 0.001 | 0.061 |
| DUS3L (UniProt Q96G46) | 0.076 | -0.065 | -0.012 | -0.023 | 0.001 | 0.091 | -0.024 | -0.02 | 0.036 | -0.005 | -0.009 | -0.02 | -0.027 | 0.202 | -0.022 | -0.081 | 0.009 | -0.018 | 0.093 | -0.097 |
| FAM118B (UniProt Q9BPY3) | -0.023 | -0.058 | -0.002 | 0.037 | -0.009 | 0.026 | -0.048 | -0.011 | -0.043 | 0.016 | 0.022 | -0.013 | -0.093 | -0.022 | 0.045 | -0.044 | -0.008 | 0.048 | 0.008 | 0.037 |
